In the library only some 1.6% were active in any assay of this set; here they are far more common.
KCNQ2 enhance – potentiators of rat KCNQ2 potassium channel | CHO-K1 KCNQ2, FluxOR thallium flux fluorescence; hits give high values | B-score at 10 µM | hit rate 0.54% among 310,000 | AID 2239 | O88943;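 active = fluorescence ratio B-score at least 3 SD of library B-scores, with initial fluorescence B-score within 3 of them, cut at about 5.3 in these data; same plate scores as AID 2156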;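 note: B-score of peak minus minimum over baseline fluorescence ratio after K+ and Tl+ stimulus; positive B-score means potentiation of KCNQ2 with more thallium influx and brighter signal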
KCNQ2 inh – blocks the rat KCNQ2 potassium channel. O88943. CHO-K1 KCNQ2, FluxOR thallium flux, 20 min; hits give low values. B-score at 10 µM. hit rate 1.1% among 310,000;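 active = fluorescence ratio B-score at most minus 3 library SDs, with starting brightness B-score within 2 library SDs, cut at about -5.5 in these data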
Hits are given with their value; 0 = inactive; - = not tested or not shown.

SMILES | KCNQ2 enhance | KCNQ2 inh
CCOc1ccc(C(=O)N/N=C/c2ccc(-c3ccc(S(=O)(=O)Nc4ncccn4)cc3)o2)cc1 | 0 | 0
COc1ccccc1C(=O)NC(CCSC)C(=O)N1CCC(Cc2ccccc2)CC1 (centres undefined) | 0 | -7.2
O=C(Cc1csc(NC(=O)c2ccc(F)cc2)n1)NO | 0 | -5.7
COc1ccc2c(C)cc(SCC(=O)Nc3nsc(-c4ccc(C)cc4)n3)nc2c1 | 0 | -6.3
Cc1ccccc1Nc1ccc([N+](=O)[O-])cn1 | 0 | 0
Cc1ccc(C)c(Cn2c3ccccc3c3cnn(CC(=O)NCc4ccccn4)c(=O)c32)c1 | 0 | 0
CCc1ccc(NC(=O)C2C3/C=C\CCCCC32)cc1 (centres undefined) | 5.8 | 0
Cc1[nH]n(-c2ccccc2)c(=O)c1C(C[N+](=O)[O-])c1ccc(Br)cc1 (centres undefined) | - | 0
Cc1ccc(-c2nnc(N(C)C(=O)c3ccncc3)s2)cn1 | 0 | 0
Cc1ccc(N=Nc2ccc(O)cc2)c(Br)c1 | 0 | -5.73
C=C1CCN([C@@H](CC(C)C)C(=O)NCc2ccc(Cl)c(Cl)c2)S(=O)(=O)c2ccccc21 | - | 0
CCOC(=O)c1sc(N(Cc2ccccc2)C(=O)COC(=O)c2ccccc2O)nc1C | - | 0
CCNC(=S)Nc1cccc(NC(=O)c2ccccc2O)c1 | 0 | 0
C=CCn1c(Cc2cccs2)nnc1SCC(=O)NC1CC1 | 0 | 0
Cc1ccc2nc(NC(=O)CS(=O)(=O)Cc3ccccc3)sc2c1 | 0 | 0
Cc1ccc(S(=O)(=O)N2CCOCC2)cc1NC(=O)CSc1ccc(Cl)cc1 | 0 | 0
O=C1c2ccccc2C(Nc2ccc(Cl)cn2)N1Cc1ccccc1 (centres undefined) | 0 | -6.49
O=C(NCc1ccco1)c1cc2nc(C3CC3)cc(C(F)(F)F)n2n1 | 0 | 0
Cn1cc(C(=O)Nc2ccc(Cl)cc2)c(C(F)(F)F)n1 | 0 | 0
Cc1ccc2nc3c(cc(C(=O)NCCc4ccccc4)c(=N)n3CCCN3CCOCC3)c(=O)n2c1 | 0 | 0
CN(CC(=O)Nc1ccc(Cl)cc1)C(=O)c1cc(-c2cccs2)nn1-c1ccccc1 | 0 | -7.6
CCCCCc1c2c(cc(O)c1C(=O)O)OC(=O)c1c(cc(OC)cc1C(=O)CCCC)O2 | 0 | -6.7
O=C(O)CC1(CC(=O)Nc2ccc3ccccc3c2)CCCCC1 | - | 0
N/C(=N\OC(=O)c1cccc2ccccc12)c1ccncc1 | - | 0
CCn1c(=O)cc(SCC(=O)NCC2CCCO2)c2ccccc21 (centres undefined) | 0 | 0
SMILES | KCNQ2 enhance | KCNQ2 inh
OC(c1ccccc1)(C1CCCCC1)C(CN1CCOCC1)c1ccccc1 (centres undefined) | 0 | -5.7
COc1ccc(-n2nc(C(=O)NCC(=O)N3CCN(c4ccccn4)CC3)c3ccccc3c2=O)cc1 | 0 | -8.21
O=[N+]([O-])c1ccccc1N/N=C\c1ccccc1F | 0 | 0
CC(C)(C)c1ccc(C(=O)NC(=S)Nc2nc3c(s2)CCCC3)cc1 | 8.46 | 0
CCOC(=O)c1c(C)nc(-c2ccccc2)nc1N | 0 | 0
O=C(COc1ccc(Br)cc1Cl)NC1CCCCC1 | 0 | 0
O=c1c2c3c(sc2[nH]c(=S)n1Cc1ccco1)CCC3 | 0 | 0
Cc1csc(SCC(=O)NC2CCCCC2)n1 | 0 | 0
O=C(NCc1ccccn1)Nc1ccccc1Cl | - | 0
O=C(Nc1cc(C(F)(F)F)ccc1N1CCOCC1)C1=COCCO1 | - | 0
Cc1cccc(-c2nc3c(c(SCC(=O)N(C)C)n2)CCCC3)c1 | - | 0
Cc1ccccc1C(=O)NC(=S)NCCC1=CCCCC1 | 0 | 0
Cc1onc(-c2ccccc2)c1C(=O)NCCc1c[nH]c2ccccc12 | 0 | -5.7
COC(=O)c1c(-c2cccc(C)c2)csc1NC(=O)C1CCCO1 (centres undefined) | - | 0
COc1ccc2cc(C(=O)N3CCN(c4cccc(C)c4C)CC3)[nH]c2c1 | 0 | -6.22
O=C(Nc1ccccc1O)c1ccc(NS(=O)(=O)c2cccc3cccnc23)cc1 | - | 0
O=C(C1=C[C@@H](c2csc3ccccc23)C[C@@H](OCc2ccc(CO)cc2)O1)N1CCN(Cc2ccccc2)CC1 | 0 | -6.2
COC(=O)c1ccc(CC(=O)c2ccc(O)cc2O)o1 | 0 | -5.83
COCCn1cnc2c1c(=O)n(CC(=O)c1ccc3c(c1)OCCO3)c(=O)n2Cc1ccccc1 | - | 0
Cc1ccc(-c2nn(-c3ccccc3)cc2C(=O)O)o1 | - | 0
COc1ccc(CNC(=O)C(c2ccco2)N(Cc2cccs2)C(=O)Cc2cccs2)cc1 (centres undefined) | 0 | 0
COc1cc(CCCN2C(=O)C(=O)NC[C@H]2Cc2cccc3ccccc23)cc(OC)c1OC | 9.64 | 0
O=S(=O)(c1ccccc1)C(/C=N\O)/C=C/c1ccccc1 (centres undefined) | 0 | -6.29
CCOc1ccccc1NC(=O)C(OC(=O)c1ccccc1O)c1ccccc1 (centres undefined) | - | 0
COc1ccccc1-c1cnn2c(NCCc3ccccc3)cc(C)nc12 | 0 | -7.1
Cc1cc(C(=O)NCc2cccc(Cl)c2)c2ccccc2n1 | - | 0
COc1ccccc1C(=O)Nc1cc(C)c(OCC(=O)N2CCOCC2)c(C)c1 | 0 | 0

High-throughput results: PubChem, Johns Hopkins Ion Channel Center
